Source: PubChem BioAssay AID720517 (National Center for Advancing Translational Sciences (NCATS), 2013)
Records with an inconclusive call do not appear. Active and inactive are the calls of the source. Calls come from the whole dose curve; as a rule, active = well fitted activation curve with a large enough effect; inconclusive = small, poorly fitted or top-dose-only effect; inactive = flat fitted curve, though single readings scatter.

Assay: qHTS for Inhibitors of Cell Surface uPA Generation: FP59 Counterscreen for Cherry-picked Compounds; note: 0% is about no effect
Conditions: FP59 anthrax toxin cytotoxicity counterscreen, cells; series mostly up to 115 µM; activity (protection from FP59): at the top concentration

Compound	activity (protection from FP59)
COC(=O)c1cc(CNC(=O)c2ccc(N3CCCC3)c([N+](=O)[O-])c2)ccc1OC	-1.29% (inactive)
COCCN(C(=O)c1ccc(OC2CCN(S(=O)(=O)N(C)C)CC2)cc1)C(C)C	-1.51% (inactive)
Cc1cc(COc2ccccc2)oc1C(=O)O	-1.48% (inactive)
CC(C)CN(C(=O)CN1CCC(C)CC1)c1c(N)n(CC(C)C)c(=O)[nH]c1=O	-1.42% (inactive)
Cc1nc(SCc2nc3ccccc3[nH]2)c2oc3cc([N+](=O)[O-])ccc3c2n1	-0.853% (inactive)
COc1ccc(NC(=O)Nc2nnc(N3CCCCC3C)s2)cc1OC (centres undefined)	-1.42% (inactive)
C[N+]1(CC(O)c2ccccc2)CCCCCC1 (centres undefined)	-1.28% (inactive)
O=C(NC1CC1)C1CCCN(C(=O)NC2CCCCC2)C1 (centres undefined)	-1.52% (inactive)
CC(O)[C@H]1CNC(=O)C(=O)N1CCc1cccc(F)c1 (some centres undefined)	-1.32% (inactive)
CCn1nc(C)c(CNC(=O)C2CCC(=O)N(CCc3ccc(OC)cc3)C2)c1C (centres undefined)	-1.23% (inactive)
CC(=O)Nc1sc(C)c(C)c1C(=O)OCC(=O)NC(C)c1ccccc1 (centres undefined)	-1.02% (inactive)
O=C(CCCC(=O)N(c1cccc(F)c1)C(C(=O)NC1CCCC1)c1ccc(O)cc1)Nc1ccccn1 (centres undefined)	-1.23% (inactive)
CC/C(=N\Nc1ccccc1[N+](=O)[O-])c1ccc(O)cc1	-1.24% (inactive)
[N-]=[N+]=NC1C[C@H](n2ccc(=O)[nH]c2=O)O[C@@H]1CO (some centres undefined)	-1.11% (inactive)
O=C(Cc1n[nH]c(=O)c2ccccc12)Nc1cccc(S(=O)(=O)N2CCCCCC2)c1	0.793% (inactive)
COc1cccc(NC(=O)CN(C)C(=O)c2csc3c2CCCC3)c1	-0.968% (inactive)
CCOc1ncccc1C(=O)NCc1ccccc1Cl	-1.27% (inactive)
Cc1oc(-c2ccccc2F)nc1CS(=O)CC(=O)NCc1ccc(F)cc1 (centres undefined)	-1.16% (inactive)
CCN(CC)CCCNC(=O)c1cn(C)c(=O)c2c1c1ccccc1n2C	-1.3% (inactive)
COc1ccc(-c2csc(NC(C)c3nc4cc(C(=O)NCCCO)ccc4n3Cc3ccc(C)cc3)n2)cc1 (centres undefined)	7.96% (inactive)

Compound	activity (protection from FP59)
COc1ccccc1CN1CC(C(=O)NCc2cccc(C)n2)CCC1=O (centres undefined)	-0.85% (inactive)
CCOC(=O)C1CCN(S(=O)(=O)c2c[nH]c(=O)[nH]c2=O)CC1	-0.73% (inactive)
COC(=O)c1ccccc1NC(=O)Nc1nnc(N2CCCCC2C)s1 (centres undefined)	12.4% (inactive)
O=C(C[C@@H]1C/C=C\C[C@H](Cc2ccc(F)cc2)C(=O)OC[C@H]2CCCN2C1=O)N[C@H](CO)Cc1ccccc1	-1.53% (inactive)
COc1ccc(C(=O)NNC(=O)Cc2ccc(Cl)cc2)cc1	-1.18% (inactive)
COc1cc(NC(=O)COC(=O)c2cc(S(=O)(=O)N3CCCCC3)ccc2Cl)c(C)cc1[N+](=O)[O-]	-1.36% (inactive)
O=C(O)c1ccccc1/C=N/NC(=S)NC1CCCCC1	-1.18% (inactive)
Cc1ccc(Cl)cc1NC(=O)c1ccccc1OCC(=O)N1CCOCC1	-0.889% (inactive)
CC1(C)CC(=O)C=C(c2ccc3ccccc3c2)C1	0.0857% (inactive)
Cc1cc(/C=N/NC(=O)c2ccccc2F)c(C)n1-c1ccccc1	-0.245% (inactive)
COC(=O)CCSCC(=O)N1N=C(c2ccc(OC)cc2)CC1c1cccc(OC)c1OC (centres undefined)	-1.4% (inactive)
Cc1ccc(S(=O)(=O)NCC(=O)N/N=C/c2ccc(Cl)cc2)cc1	-0.814% (inactive)
O=C1C[C@@H]2CCN3C(=O)CCC[C@@H]([C@H]23)[C@H]1Cc1ccccc1	-1.4% (inactive)
O=S(=O)(/N=C(/c1ccccc1)N1CCOCC1)c1ccc(F)cc1F	-1.28% (inactive)
CC(CCc1ccccc1)NC(=O)c1ccc(NC(=O)c2cccc(Br)c2)cc1 (centres undefined)	-1.22% (inactive)
C[n+]1c2cc(N)ccc2cc2ccc(N)cc21	-1.59% (inactive)
CC(=O)[C@@]1(O)[C@H](C)CC2C3CC=C4CC(OP(=O)(O)O)CC[C@]4(C)C3CC[C@@]21C (some centres undefined)	-1.22% (inactive)
Cc1ccc(S(=O)(=O)N2CCC(C)CC2)cc1	-1.49% (inactive)
Cc1cc(C)nc(NC(=O)CSc2nccc(C)n2)n1	-1.55% (inactive)
